# “And” between values parts separate entries of the source, which are not always exact repeats. Identical values can stand only once. Out of some 5,500 compounds screened, about 2,000 (36%) were called active. About 18% were inconclusive and are not listed. Cut-off read from the data, not from the text of the source: active = normalized growth mostly below about 0.91 (no sharp cut-off); inconclusive = no clear call, values can overlap the other calls; inactive = mostly above about 0.92. The list shows a part of the results.
# Assay: chemical genetic growth profiling, strain panel (AID 1159580);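 note: tested at 20 µM; growth read once vehicle control cultures reached saturation at 30 °C; 1 = growth at the plate median or of vehicle wells; lower values mean less growth of the strain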
# Settings: S. cerevisiae deletion strains, growth OD
smiles,measurement,setting,value
CC(C)c1cc2c(c(O)c1O)[C@@]1(C(=O)O)CCCC(C)(C)C1CC2 (stereo partly drawn),normalized growth,"locus YAL021C, strain ccr4, stronger effect = lower value",0.988 (inactive)
same,normalized growth,"locus YAL026C, strain drs2, stronger effect = lower value",0.835 (active)
same,normalized growth,"locus YAL030W, strain snc1, stronger effect = lower value",0.917 (active)
same,normalized growth,"locus YBL061C, strain skt5, stronger effect = lower value",0.953 (inactive)
same,normalized growth,"locus YBR009C, strain hhf1, stronger effect = lower value",0.775 (active)
same,normalized growth,"locus YBR021W, strain FUR4, stronger effect = lower value",1.01 (inactive)
same,normalized growth,"locus YBR023C, strain chs3, stronger effect = lower value",0.956 (inactive)
same,normalized growth,"locus YBR171W, strain sec66, stronger effect = lower value",0.975 (inactive)
same,normalized growth,"locus YBR229C, strain ROT2, stronger effect = lower value",1.01 (inactive)
same,normalized growth,"locus YBR231C, strain swc5, stronger effect = lower value",0.969 (inactive)
same,normalized growth,"locus YBR279W, strain paf1, stronger effect = lower value",0.948 (inactive)
same,normalized growth,"locus YCL011C, strain gbp2, stronger effect = lower value",0.908 (active)
same,normalized growth,"locus YCL016C, strain dcc1, stronger effect = lower value",0.886 (active)
same,normalized growth,"locus YCL029C, strain bik1, stronger effect = lower value",1.01 (inactive)
same,normalized growth,"locus YCL061C, strain MRC1, stronger effect = lower value",0.954 (inactive)
same,normalized growth,"locus YCL069W, strain vba3, stronger effect = lower value",0.998 (inactive)
same,normalized growth,"locus YCR088W, strain abp1, stronger effect = lower value",0.991 (inactive)
same,normalized growth,"locus YDL005C, strain med2, stronger effect = lower value",1 (inactive)
same,normalized growth,"locus YDL035C, strain GPR1, stronger effect = lower value",0.943 (inactive)
same,normalized growth,"locus YDL040C, strain nat1, stronger effect = lower value",0.99 (inactive)
same,normalized growth,"locus YDL074C, strain BRE1, stronger effect = lower value",0.946 (inactive)
same,normalized growth,"locus YDL101C, strain DUN1, stronger effect = lower value",1.01 (inactive)
same,normalized growth,"locus YDL134C, strain PPH21, stronger effect = lower value",0.993 (inactive)
same,normalized growth,"locus YDL185W, strain tfp1, stronger effect = lower value",0.998 (inactive)
same,normalized growth,"locus YDL192W, strain arf1, stronger effect = lower value",0.874 (active)
same,normalized growth,"locus YDR001C, strain nth1, stronger effect = lower value",0.997 (inactive)
same,normalized growth,"locus YDR069C, strain doa4, stronger effect = lower value",0.923 (inactive)
same,normalized growth,"locus YDR101C, strain arx1, stronger effect = lower value",1.02 (inactive)
same,normalized growth,"locus YDR137W, strain rgp1, stronger effect = lower value",0.876 (inactive)
same,normalized growth,"locus YDR150W, strain NUM1, stronger effect = lower value",0.929 (inactive)
same,normalized growth,"locus YDR159W, strain sac3, stronger effect = lower value",0.902 (inactive)
same,normalized growth,"locus YDR162C, strain NBP2, stronger effect = lower value",0.851 (inactive)
same,normalized growth,"locus YDR195W, strain ref2",0.979 (inactive)
same,normalized growth,"locus YDR297W, strain sur2, stronger effect = lower value",0.982 (inactive)
same,normalized growth,"locus YDR318W, strain mcm21, stronger effect = lower value",0.959 (inactive)
same,normalized growth,"locus YDR334W, strain swr1, stronger effect = lower value",1 (inactive)
same,normalized growth,"locus YDR335W, strain msn5, stronger effect = lower value",0.988 (inactive)
same,normalized growth,"locus YDR388W, stronger effect = lower value",1 (inactive)
same,normalized growth,"locus YDR392W, strain spt3, stronger effect = lower value",0.24 (active)
same,normalized growth,"locus YDR502C, strain sam2, stronger effect = lower value",0.972 (inactive)
same,normalized growth,"locus YEL003W, strain gim4, stronger effect = lower value",0.94 (inactive)
same,normalized growth,"locus YEL037C, strain rad23, stronger effect = lower value",0.992 (inactive)
same,normalized growth,"locus YEL061C, strain CIN8 (second series), stronger effect = lower value",0.993 (inactive)
same,normalized growth,"locus YEL061C, strain CIN8, stronger effect = lower value",0.968 (inactive)
same,normalized growth,"locus YER015W, strain faa2, stronger effect = lower value",0.987 (inactive)
same,normalized growth,"locus YER016W, strain bim1, stronger effect = lower value",0.971 (inactive)
same,normalized growth,"locus YER110C, stronger effect = lower value",1.03 (inactive)
same,normalized growth,"locus YER111C, strain swi4, stronger effect = lower value",0.975 (inactive)
same,normalized growth,"locus YER155C, strain BEM2 (second series), stronger effect = lower value",0.697 (active)
same,normalized growth,"locus YER155C, strain BEM2, stronger effect = lower value",1.04 (inactive)
same,normalized growth,"locus YER167W, strain BCK2, stronger effect = lower value",0.981 (inactive)
same,normalized growth,"locus YFR010W, strain ubp6, stronger effect = lower value",0.944 (inactive)
same,normalized growth,"locus YGL078C, strain dbp3, stronger effect = lower value",0.957 (inactive)
same,normalized growth,"locus YGL086W, strain mad1, stronger effect = lower value",0.94 (inactive)
same,normalized growth,"locus YGL167C, strain pmr1, stronger effect = lower value",0.978 (inactive)
same,normalized growth,"locus YGL173C, strain kem1, stronger effect = lower value",0.885 (active)
same,normalized growth,"locus YGL227W, strain vid30, stronger effect = lower value",1 (inactive)
same,normalized growth,"locus YGL240W, strain doc1, stronger effect = lower value",0.938 (inactive)
same,normalized growth,"locus YGL248W, strain PDE1, stronger effect = lower value",0.962 (inactive)
same,normalized growth,"locus YGL253W, strain hxk2, stronger effect = lower value",0.976 (inactive)
same,normalized growth,"locus YGR078C, strain PAC10, stronger effect = lower value",0.873 (inactive)
same,normalized growth,"locus YGR135W, strain pre9, stronger effect = lower value",0.969 (inactive)
same,normalized growth,"locus YGR229C, strain SMI1, stronger effect = lower value",0.207 (active)
same,normalized growth,"locus YGR252W, strain gcn5, stronger effect = lower value",0.903 (inactive)
same,normalized growth,"locus YHR013C, strain ard1, stronger effect = lower value",0.705 (active)
same,normalized growth,"locus YHR027C, strain rpn1, stronger effect = lower value",0.956 (inactive)
same,normalized growth,"locus YHR030C, strain SLT2, stronger effect = lower value",0.903 (active) and 0.663 (active)
same,normalized growth,"locus YHR079C, strain IRE1 (second series), stronger effect = lower value",1 (inactive)
same,normalized growth,"locus YHR079C, strain IRE1, stronger effect = lower value",0.341 (active)
same,normalized growth,"locus YHR094C, strain hxt1, stronger effect = lower value",1.01 (inactive)
same,normalized growth,"locus YHR129C, strain ARP1, stronger effect = lower value",0.921 (inactive)
same,normalized growth,"locus YHR142W, strain chs7, stronger effect = lower value",0.969 (inactive)
same,normalized growth,"locus YHR200W, strain rpn10, stronger effect = lower value",0.984 (inactive)
same,normalized growth,"locus YIL066C, strain RNR3, stronger effect = lower value",0.937 (inactive)
same,normalized growth,"locus YIL073C, strain SPO22, stronger effect = lower value",0.936 (inactive)
same,normalized growth,"locus YIL125W, strain kgd1, stronger effect = lower value",0.958 (inactive)
same,normalized growth,"locus YIR030C, strain dcg1, stronger effect = lower value",1.01 (inactive)
same,normalized growth,"locus YJL092W, strain hpr5, stronger effect = lower value",0.98 (inactive)
same,normalized growth,"locus YJL095W, strain BCK1 (second series), stronger effect = lower value",0.86 (active)
same,normalized growth,"locus YJL095W, strain BCK1, stronger effect = lower value",0.962 (inactive) and 0.657 (active)
same,normalized growth,"locus YJL115W, strain asf1, stronger effect = lower value",1.01 (inactive)
same,normalized growth,"locus YJL129C, strain trk1, stronger effect = lower value",1.04 (inactive)
same,normalized growth,"locus YJL134W, strain LCB3, stronger effect = lower value",1.02 (inactive)
same,normalized growth,"locus YJL154C, strain vps35, stronger effect = lower value",1 (inactive)
same,normalized growth,"locus YJL164C, strain tpk1, stronger effect = lower value",0.908 (active)
same,normalized growth,"locus YJL166W, strain qcr8, stronger effect = lower value",0.462 (active)
same,normalized growth,"locus YJL168C, strain set2, stronger effect = lower value",1.01 (inactive)
same,normalized growth,"locus YJL187C, strain SWE1 (second series), stronger effect = lower value",0.973 (inactive)

# From PubChem BioAssay AID1159580 (chemical genetic matrix, 2015)
